Experimental data taken from ChEMBL document CHEMBL3433997, “St. Jude Leishmania screening dataset” (2016).

Experiments:
Assay type in all cases: functional
[1] = target: Solute carrier family 2, facilitated glucose transporter member 1 (Homo sapiens) (UniProt P11166); assay: ST_JUDE_LEISH: Cytotoxicity at 2uM final concentration against transgenic Leishmania Mexicana promastigotes LmGLUT1 that are glucose transport deficient and complemented with the human glucose transporter GLUT1. Activity is measured by DNA content using SYBR green in vitro
Chain of Solute carrier family 2, facilitated glucose transporter member 1 (Homo sapiens) (P11166 whole entry): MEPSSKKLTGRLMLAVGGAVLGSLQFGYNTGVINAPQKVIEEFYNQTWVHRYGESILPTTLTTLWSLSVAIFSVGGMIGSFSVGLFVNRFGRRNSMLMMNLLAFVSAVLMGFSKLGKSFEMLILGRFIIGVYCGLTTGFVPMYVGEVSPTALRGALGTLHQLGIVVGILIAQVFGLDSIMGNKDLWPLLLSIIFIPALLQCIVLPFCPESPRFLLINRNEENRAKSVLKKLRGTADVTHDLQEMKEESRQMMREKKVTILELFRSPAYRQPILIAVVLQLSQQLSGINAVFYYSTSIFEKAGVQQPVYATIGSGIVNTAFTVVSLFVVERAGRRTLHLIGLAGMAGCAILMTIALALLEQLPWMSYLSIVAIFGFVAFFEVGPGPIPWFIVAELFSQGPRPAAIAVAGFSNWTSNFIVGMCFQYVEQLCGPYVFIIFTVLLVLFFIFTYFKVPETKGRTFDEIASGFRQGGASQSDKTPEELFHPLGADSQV

[2] = target: Hexose transporter 1 (Plasmodium falciparum) (UniProt O97467); assay: ST_JUDE_LEISH: Cytotoxicity at 2uM final concentration against transgenic Leishmania Mexicana promastigotes LmPfHT that are glucose transport deficient and complemented with the Plasmodium falciparum hexose transporter. Activity is measured by DNA content using SYBR green in vitro
[3] = target: Glucose transporter (Leishmania mexicana) (UniProt O61059); assay: ST_JUDE_LEISH: Cytotoxicity at 2uM final concentration against transgenic Leishmania Mexicana promastigotes LmGT2 that are glucose transport deficient and complemented with the L. Mexicana glucose transporter 2. Activity is measured by DNA content using SYBR green in vitro

| SMILES | inhibition [1] | inhibition [2] | inhibition [3] |
| --- | --- | --- | --- |
| O=[N+]([O-])c1ccccc1C=NN=c1c2c([nH]c3ccccc13)CCCC2 | 20.8% | 17.5% | 12% |
| Cc1cc(Cl)c(S(=O)(=O)N(C)c2ccccc2)cc1OCC(=O)NC1CCCCC1 | 1.65% | 1.38% | 2.02% |
| CCn1c(-c2cc(C)on2)nc2cnc(Oc3ccc(C(=O)N4CC(=O)N(C)C4C(C)(C)C)cc3)cc21 (stereo unspecified) | -1.85% | 1.92% | 5.58% |
| O=C(c1cc2ccccc2o1)N1CCc2cc3nccc(N4CCN5CCC[C@H]5C4)c3cc21 | 3.95% | 4.36% | 6.35% |
| COc1ccc([N+](=O)[O-])cc1N(Cc1ccccc1-c1ccccc1)S(=O)(=O)c1ccc(C(F)(F)F)cc1 | 3.87% | 5.68% | 2.13% |
| COc1cc2c(cc1S(=O)(=O)c1ccc(NC(=O)c3cccc(C(F)(F)F)c3)cc1)CCN(C)CC2 | 1.16% | 0.62% | 1.88% |
| Fc1cc(CN2CCCC2)ccc1OCCCN1CCN(c2cccc(Cl)c2Cl)CC1 | 4.56% | 5.47% | 4.5% |
| CCC1CCCCN1S(=O)(=O)c1ccc(NC(=O)c2cc(C)on2)cc1 (stereo unspecified) | 2.22% | 0.15% | 3.74% |
| COc1ccc(OCCCCON2C(=N)N=C(N)NC2(C)C)cc1 | 3.18% | 1.29% | 2.18% |
| CN1CC=C(c2csc3ccc(NC(=O)Nc4ccc(-c5ccncc5)c5ccccc45)cc23)CC1 | 3.83% | 3.39% | -1.21% |
| CCCC[C@H](NC(=O)O[C@H](COc1ccc(OCc2ccccc2)cc1)C(C)(C)C)C(=O)C(=O)Nc1cc[nH]n1 | 3.68% | 3.22% | 1.64% |
| O=C(OCC1CCN(Cc2ccccc2)C1)c1ccc(Cl)cc1 (stereo unspecified) | 0.47% | 1.6% | 2.14% |
